# Measurements reported in ChEMBL document CHEMBL2218924, “A broad activity screen in support of a chemogenomic map for kinase signalling research and drug discovery” (Biochem J, 2013).
# Biological target: Insulin-like growth factor 1 receptor (Homo sapiens) (UniProt P08069)
# Conditions: at 10 µM
# Sequence of Insulin-like growth factor 1 receptor (Homo sapiens) (P08069 31-736 limits assumed): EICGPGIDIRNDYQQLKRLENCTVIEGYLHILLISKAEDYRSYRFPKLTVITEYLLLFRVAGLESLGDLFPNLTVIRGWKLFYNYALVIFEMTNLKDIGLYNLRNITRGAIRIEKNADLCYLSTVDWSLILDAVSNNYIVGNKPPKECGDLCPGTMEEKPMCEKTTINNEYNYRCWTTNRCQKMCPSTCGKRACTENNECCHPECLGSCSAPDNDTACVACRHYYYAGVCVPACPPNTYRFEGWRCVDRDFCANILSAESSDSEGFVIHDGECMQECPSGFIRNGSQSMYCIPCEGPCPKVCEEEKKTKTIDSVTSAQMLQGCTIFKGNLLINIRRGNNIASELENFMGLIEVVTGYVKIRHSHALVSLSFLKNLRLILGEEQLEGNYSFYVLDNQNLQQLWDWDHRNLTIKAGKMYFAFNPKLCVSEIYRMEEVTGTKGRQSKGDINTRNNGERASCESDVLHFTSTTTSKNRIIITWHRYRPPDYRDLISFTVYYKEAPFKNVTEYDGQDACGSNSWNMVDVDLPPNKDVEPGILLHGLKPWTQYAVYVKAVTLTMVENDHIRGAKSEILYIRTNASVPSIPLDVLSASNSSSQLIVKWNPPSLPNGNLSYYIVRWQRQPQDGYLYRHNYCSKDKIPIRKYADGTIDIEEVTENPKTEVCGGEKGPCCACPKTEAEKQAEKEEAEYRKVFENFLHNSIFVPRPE
# Sequence of Insulin-like growth factor 1 receptor (Homo sapiens) (P08069 741-1367 limits assumed): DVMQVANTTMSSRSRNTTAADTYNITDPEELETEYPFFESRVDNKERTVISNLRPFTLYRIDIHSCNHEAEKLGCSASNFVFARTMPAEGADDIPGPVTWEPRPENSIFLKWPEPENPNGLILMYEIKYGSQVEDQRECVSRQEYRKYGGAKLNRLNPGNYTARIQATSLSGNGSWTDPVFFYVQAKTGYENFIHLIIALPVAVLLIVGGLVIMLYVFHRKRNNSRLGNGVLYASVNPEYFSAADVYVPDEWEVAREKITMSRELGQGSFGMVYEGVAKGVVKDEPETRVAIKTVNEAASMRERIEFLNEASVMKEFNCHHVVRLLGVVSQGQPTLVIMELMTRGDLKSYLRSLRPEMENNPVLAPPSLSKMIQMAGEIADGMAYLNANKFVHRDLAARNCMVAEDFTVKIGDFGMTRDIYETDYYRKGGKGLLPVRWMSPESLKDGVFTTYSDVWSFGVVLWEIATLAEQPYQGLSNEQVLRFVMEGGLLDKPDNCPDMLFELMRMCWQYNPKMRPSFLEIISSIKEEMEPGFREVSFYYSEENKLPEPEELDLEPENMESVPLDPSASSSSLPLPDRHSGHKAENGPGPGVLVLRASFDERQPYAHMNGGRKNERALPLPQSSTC
row,Compound,residual activity
1,COc1ccc2c(c1)c(C1=C(c3c[nH]c4ccccc34)C(=O)NC1=O)cn2CCCN(C)C,104%
2,COc1cc2nccc(Oc3ccc(NC(=S)NC(=O)c4ccccc4C)cc3)c2cc1OC,148%
3,CC(C)(C)n1nc(Cc2cccc3ccccc23)c2c(N)ncnc21,96%
4,O=C(NC(NC(=S)Nc1ccc(F)c([N+](=O)[O-])c1)C(Cl)(Cl)Cl)C(c1ccccc1)c1ccccc1 (stereo not given),42%
5,Nc1ncnc2c1cnn2-c1ccccc1,129%
6,O=C1NC(=O)c2c1c1c3ccccc3[nH]c1n1cncc21,14%
7,CCCCc1c(-c2ccc(OC)cc2)[nH]c2nccnc12,136%
8,COc1cc2c(cc1OC)-c1n[nH]c(Nc3cccc(F)c3)c1C2,115%
9,Nc1ncnc2c1c(-c1ccc(Oc3ccccc3)cc1)cn2C1CCCC1,119%
10,CCCC(=O)Oc1ccc2[nH]c(C(=O)c3cc4ccccc4[nH]3)cc2c1,106%
11,CCN(CC)CCNC(=O)c1c(C)[nH]c(/C=C2\C(=O)Nc3ccc(Cl)cc32)c1C,13%
12,O=C(c1cc2cc(O)ccc2[nH]1)c1cc2cc(O)ccc2[nH]1,63%
13,CN(C)S(=O)(=O)c1ccc2c(c1)/C(=C/c1cc3c([nH]1)CCCC3)C(=O)N2,134%
14,O=C(CCCc1ccc(-c2ccccc2F)cc1)Nc1ccc(O)cc1,100%
15,NC(=O)Nc1sc(-c2ccc(F)cc2)cc1C(N)=O,32%
16,O=C(c1ccccc1)c1ccc(N2CCOCC2)cc1O,81%
17,O=c1cc(N2CCNCC2)oc2c(-c3ccccc3)cccc12,149%
18,CC(C)[C@H](CO)Nc1nc(Nc2cc(N)cc(Cl)c2)c2ncn(C(C)C)c2n1,92%
19,O=C1C(Cl)=C(N2C(=O)CCC2=O)C(=O)c2ccccc21,130%
20,Cn1c2ccccc2c2c3c(c4c5ccccc5n(CCC#N)c4c21)CNC3=O,104%
21,CC(C)c1nn(-c2c(Cl)cccc2Cl)c2nc(Cc3ccc(OCCO)cc3)[nH]c(=O)c12,103%
22,Nc1nc(Nc2ccc(S(N)(=O)=O)cc2)nn1C(=O)c1c(F)cccc1F,105%

# Biological target: T1, Protein kinase C zeta type (Homo sapiens) (UniProt Q05513)
# T1 sequence (whole entry): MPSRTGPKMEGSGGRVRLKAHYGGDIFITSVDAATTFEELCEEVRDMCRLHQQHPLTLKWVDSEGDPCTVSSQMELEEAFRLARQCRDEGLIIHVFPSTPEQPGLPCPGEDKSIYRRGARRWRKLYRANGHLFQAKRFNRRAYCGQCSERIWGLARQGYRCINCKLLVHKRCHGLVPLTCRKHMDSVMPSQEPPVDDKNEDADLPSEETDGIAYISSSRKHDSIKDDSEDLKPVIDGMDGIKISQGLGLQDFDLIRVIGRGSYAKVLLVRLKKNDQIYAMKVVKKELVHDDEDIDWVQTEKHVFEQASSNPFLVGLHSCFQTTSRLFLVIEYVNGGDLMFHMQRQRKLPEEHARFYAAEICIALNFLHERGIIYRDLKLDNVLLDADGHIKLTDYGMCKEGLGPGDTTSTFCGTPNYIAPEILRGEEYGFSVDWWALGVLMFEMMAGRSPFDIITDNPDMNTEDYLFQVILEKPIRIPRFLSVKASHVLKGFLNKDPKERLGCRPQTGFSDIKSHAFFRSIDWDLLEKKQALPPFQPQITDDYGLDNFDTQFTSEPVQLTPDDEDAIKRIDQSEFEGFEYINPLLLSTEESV
# Conditions: at 10 µM
row,Compound,residual activity
1,COc1ccc2c(c1)c(C1=C(c3c[nH]c4ccccc34)C(=O)NC1=O)cn2CCCN(C)C,27%
2,CC(C)(C)n1nc(Cc2cccc3ccccc23)c2c(N)ncnc21,116%
3,O=C(NC(NC(=S)Nc1ccc(F)c([N+](=O)[O-])c1)C(Cl)(Cl)Cl)C(c1ccccc1)c1ccccc1 (stereo not given),94%
4,O=C1NC(=O)C(c2c[nH]c3ccccc23)=C1c1c[nH]c2ccccc12,25%
5,CCCCc1c(-c2ccc(OC)cc2)[nH]c2nccnc12,103%
6,COc1cc2c(cc1OC)-c1n[nH]c(Nc3cccc(F)c3)c1C2,109%
7,Nc1ncnc2c1c(-c1ccc(Oc3ccccc3)cc1)cn2C1CCCC1,107%
8,O=c1cc(N2CCOCC2)oc2c1ccc1ccccc12,91%
9,O=C1NC(=O)C(c2cn(CCCn3ccnc3)c3ccccc23)=C1Nc1ccccc1,50%
10,NC(=O)Nc1sc(-c2ccc(F)cc2)cc1C(N)=O,100%
11,O=C(O)/C=C/c1cc(Br)c(Br)c(Br)c1Br,88%
12,Cn1c2ccccc2c2c3c(c4c5ccccc5n(CCC#N)c4c21)CNC3=O,108%
13,CC(C)c1nn(-c2c(Cl)cccc2Cl)c2nc(Cc3ccc(OCCO)cc3)[nH]c(=O)c12,93%
